# In the library only some 4% were active in any assay of this set; here they are far more common.
# TROY signal inh – TROY signaling inhibition. Q293 LMP1-TROYcd NF-kB luciferase reporter, 4 h. inhibition, % at 10 µM. 360,000 tested, 0.98% active;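 active = compounds whose plate-normalised and pattern-corrected inhibition of the luciferase reporter signal at the single screening dose is 50% or more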
# KKLEB tox – CF airway cell cytotoxicity counter-screen; AID 602141; 360,000 tested, 0.36% active; KKLEB CF airway cells viability, ATPlite luminescence, overnight; hits give low values; cells stimulated with P. aeruginosa culture filtrate; activity change (cytotoxicity), % at 5 µM;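 active = corrected activity change at or below -50% at 5 µM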
# TWEAK-Fn14 inh – inhibitors of TWEAK-Fn14 interaction signaling. TWEAK-stimulated Fn14 reporter cells, luciferase luminescence, 8 h. inhibition, % at 10 µM. 360,000 tested, 2% active; in the data active = inhibition above about 50%
# Peg3 promoter – reduces Peg3 promoter-driven luciferase expression in HeLa. 360,000 tested, 1.7% active. HeLa PEG-Prom luciferase reporter, luminescence, overnight. inhibition, % at 20 µM;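 active = inhibition of at least 50% at 20 µM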
# HIF-2a block – HIF-2a inhibition | 786-0 RCC cells HIF-2a reporter, luciferase luminescence, overnight | inhibition, % at 18.8 µM | 360,000 tested, 0.72% active;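 active = inhibition of the luminescence signal of 40% or more relative to plate controls, in a single-dose primary screen at 18.75 µM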
# CF NFkB block – inhibitors of cystic fibrosis induced NF-kB; KKLEB NF-kB-GFP reporter, PAF-induced, GFP fluorescence overnight; AID 588850; inhibition, % at 5 µM; 360,000 tested, 0.86% active;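 active = at least 50% inhibition at 5 µM, scaled per plate between neutral and stimulator controls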;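 also: PAF is a Pseudomonas aeruginosa culture filtrate used as stimulus; plate controls were PAF-stimulated DMSO wells for no effect and unstimulated DMSO wells for full effect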
# An asterisk follows results filed as active; nt = no result given.
SMILES,TROY signal inh,KKLEB tox,TWEAK-Fn14 inh,Peg3 promoter,HIF-2a block,CF NFkB block
Cc1cccc(NC(=O)c2onc3c2CCCC3)n1,52*,-41,80*,30,14,4
Cc1ccc(-c2nc(Nc3ccc(O)cc3)c3ccccc3n2)cc1,-32,-1,22,59*,-143,-21
O=C(NNc1nc2ccccc2s1)Nc1ccc(F)cc1,45,-5,65*,-212,-193,-38
O=C(O)c1ccc(Oc2nc3ccccc3s2)cc1,-31,10,28,84*,-127,-17
CC(C)[C@H](NC(=O)OCc1ccccc1)C(=O)OCC(=O)NC1(C#N)CCCC1,-7,4,9,13,11,-40
Cc1nn(CC(=O)Nc2ccc3c(c2)OCO3)c(C)c1Cl,-18,-2,-15,-86,-62,-20
CN1CCCN=C1COC(=O)C(O)(c1ccccc1)C1CCCCC1 (centres undefined),7,-64*,1,-7,-7,19
CCOC(=O)[C@]12CCC=C1N(Cc1ccco1)C(=O)[C@H](CC(=O)NCc1ccc(OC)c(OC)c1)C2,-3,nt,-5,nt,1,nt
O=S(=O)(c1ccc(NC(=S)N2CCN(c3ccccc3F)CC2)cc1)N1CCOCC1,11,-10,8,14,6,13
Cc1c(NC(=O)Cn2[nH]c(=O)c3ccccc3c2=O)c(=O)n(-c2ccccc2)n1C,4,1,13,-3,4,-8
Cc1ccc(NC2=C(NCCO)C(=O)c3ccccc3C2=O)cc1,0,-3,30,-70,-111,-1
COc1ccccc1-c1coc2c(CN(C)C)c(O)ccc2c1=O,0,0,10,12,15,4
Cc1ccccc1C[n+]1cccc2ccccc21,-3,-12,-9,4,9,6
COc1cccc(/C=N/Nc2nc(Nc3ccc([N+](=O)[O-])cc3)nc(N3CCCC3)n2)c1O,-2,-43,45,62*,0,97*
CN(C)c1ccc(/C=C/c2nc3ccccc3c(=O)[nH]2)cc1,70*,-77*,88*,21,-87,-16
CC(=O)Nc1ccccc1-c1nnn(CC(=O)Nc2ccc3c(c2)OCCO3)n1,-10,-10,-1,14,-3,6
COc1ccc(-c2cc3nc(C)c(CCC(=O)N4CCN(c5ccccn5)CC4)c(C)n3n2)c(OC)c1,5,-9,11,22,5,8
Cc1cc(C)nc(CCNC(=O)c2cc(COc3ccc(F)cc3Cl)on2)n1,76*,-12,-21,-1,-4,20
COc1cccc(CN2CCNC(=O)C2CC(=O)N(C)C2CCOCC2)c1OC (centres undefined),-3,-5,-11,-3,21,9
Cc1nc(Nc2nc(-c3ccccc3)cc(=O)[nH]2)nc2ccccc12,13,0,2,64*,-229,-154
COc1cc(C(=O)N/N=C(\C)c2ccccn2)cc(OC)c1OC,27,15,-3,58*,-3,-1
Cc1ccccc1NC1=C/C(=N\S(=O)(=O)c2ccc(C(=O)O)cc2)c2ccccc2C1=O,42,-56*,93*,101*,56*,100*
O=C(NCCn1cc(SCc2ccc(F)cc2)c2ccccc21)c1ccccc1F,28,-2,51*,23,-23,9
O=C(O)CN1C(=O)/C(=C\c2cc(Br)ccc2OCc2ccccc2Cl)SC1=S,50,-8,-20,-20,-22,4
Cc1nonc1C(=O)N/N=C/c1ccccc1,7,4,-8,7,-12,-11
SMILES,TROY signal inh,KKLEB tox,TWEAK-Fn14 inh,Peg3 promoter,HIF-2a block,CF NFkB block
CN(C)Cc1c(C(C)(C)O)[nH]c2ccc(C(F)(F)F)cc12,-4,6,-15,-24,7,11
Cc1ccc(S(=O)(=O)N2CCN(CC3CC4C=CC3C4)CC2)cc1 (centres undefined),-9,5,-1,0,10,-1
O=C(N/N=C(\c1ccccc1)c1cccnc1)C(O)(c1ccccc1)c1ccccc1,1,-11,5,2,21,33
O=C(O)CCN1C(=O)S/C(=C\c2cccnc2)C1=O,79*,4,-2,6,3,-10
Clc1c(Cl)c(Cl)c2n[nH]nc2c1Cl,60*,-7,-23,15,8,39
CCOc1ccc(-c2nc(CSCC(=O)NCc3ccco3)c(C)o2)cc1,37,-1,65*,-21,6,-11
Cn1ccc2c(N3c4ccccc4CCc4ccccc43)cc3c(c21)C1CCC3C1 (centres undefined),19,-4,33,22,-29,8
C=CCNC(=O)/C(C#N)=C/c1c(C)nn(-c2ccc(Cl)cc2)c1Cl,0,-12,51*,6,18,23
CCOC(=O)N1CCC(n2c(SCC(=O)NCCC3=CCCCC3)nc3ccccc3c2=O)CC1,-23,11,-4,32,25,-3
CCOC(=O)CNC(=O)N1CCCC(C(=O)c2ccc3c(c2)OCO3)C1 (centres undefined),4,0,9,8,15,-6
CN(C(=O)c1ccc(NC(=O)Cc2ccc(NC(=O)C3CCN(C(=O)C4CC4)CC3)cc2)cc1)C1CC1,4,6,-14,-9,-2,-12
O=C(COC(=O)Cc1ccsc1)Nc1ccc(Cl)cn1,4,2,11,-5,-1,17
Fc1ccc(Nc2ccc3ccccc3n2)c(F)c1,-2,4,52*,-209,-208,-38
Cc1ccc(-c2ccc(=O)n(CCC(=O)N3CCN(c4ccccc4)CC3)n2)cc1,14,-10,-21,3,13,-3
CCOc1ccc(/C=C(\C(=O)O)c2ccc(S(=O)(=O)N3CCOCC3)s2)cc1OC,-2,6,7,12,10,3
O=C(CCNS(=O)(=O)c1cccc2nonc12)N1CCN(c2cccc(Cl)c2)CC1,14,-15,24,25,16,21
COc1ccc(Br)cc1C1NC(=O)NC(C)=C1C(=O)N(C)C (centres undefined),0,-53*,8,0,10,1
Cc1cc(C)nc(CCNC(=O)c2cc(COc3ccc(F)cc3F)on2)n1,-7,-10,-5,7,12,12
C[C@@H]1CN([C@H](C)CO)C(=O)CCCn2nncc2CO[C@H]1CN(C)C(=O)Nc1ccc2c(c1)OCO2,-12,9,5,-18,-18,-3
Cc1ccc(C(C(=O)NCc2ccco2)N(C(=O)CNC(=O)c2cccs2)c2c(C)cc(C)cc2C)cc1 (centres undefined),0,-34,-18,58*,6,28
COc1cc(OC)c2c(-c3ccccc3)cc(=O)oc2c1C(CCN1CCCC(C)C1)c1ccc2c(c1)OCO2 (centres undefined),7,-4,-30,35,13,8
Fc1ccccc1N=C1NN=C(c2ccccc2)CS1,41,-6,67*,-248,-231,18
CN(C)c1ccc(NC(=O)c2cnsn2)cc1,31,-3,74*,-8,-26,16

# High-throughput results (PubChem)
